# High-throughput results: PubChem BioAssay, several laboratories
# Hits are enriched below; roughly 3.2% of the tested compounds scored in any of these assays.
# SSB-PriA inh: inhibitors of Klebsiella pneumoniae PriA binding to SSB C-terminal tail, primary screen, biochemical, AlphaScreen; PriA–SSB C-terminal tail interaction (Klebsiella pneumoniae); AlphaScreen SSBct-PriA binding, biotinylated peptide; inhibition, % at 33 µM; actives 0.6% (n = 430,000); AID 1272365, 2023; in the data active means inhibition mostly above about 37%, no sharp cut-off; inactive means mostly below about 20%;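 further: plate controls were negative control peptide for no effect and reference peptide for full effect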
# UGM FP inh: M. tuberculosis UGM enzyme inhibitors, primary screen, biochemical, fluorescence polarization, single point. UDP-galactopyranose mutase (Mycobacterium tuberculosis (strain ATCC 25618 / H37Rv)), …. purified UGM, fluorescence polarization probe displacement. inhibition, % at 10 µM. actives 0.06% (n = 320,000). AID 504406, 2011; in the data active means inhibition above about 10%, passing the limit was not always enough; inconclusive means no clear call, values can overlap the other calls
# Rv3671c inh: Rv3671c serine protease inhibitors, primary screen, biochemical, fluorescence polarization, M. tuberculosis H37Rv; P9WHR9; actives 0.048% (n = 320,000); inhibition, % at 5.96 µM; in the data active means inhibition above about 38%;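 further: extracellular domain of Rv3671c used as enzyme; 0% = enzyme with DMSO and 100% = no enzyme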
# Mtb FBA inh: Mtb FBA enzyme inhibitors, primary screen, biochemical, fluorescence, strain H37Rv. Fructose-bisphosphate aldolase (Mycobacterium tuberculosis (strain ATCC 25618 / H37Rv)), …. purified M. tuberculosis FBA, fluorescence read-out. inhibition, % at 1 µM. actives 2.3% (n = 360,000);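 further: 0% = vehicle and 100% = reference inhibitor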
# Target sequence (P9WQA3 whole entry, looked up): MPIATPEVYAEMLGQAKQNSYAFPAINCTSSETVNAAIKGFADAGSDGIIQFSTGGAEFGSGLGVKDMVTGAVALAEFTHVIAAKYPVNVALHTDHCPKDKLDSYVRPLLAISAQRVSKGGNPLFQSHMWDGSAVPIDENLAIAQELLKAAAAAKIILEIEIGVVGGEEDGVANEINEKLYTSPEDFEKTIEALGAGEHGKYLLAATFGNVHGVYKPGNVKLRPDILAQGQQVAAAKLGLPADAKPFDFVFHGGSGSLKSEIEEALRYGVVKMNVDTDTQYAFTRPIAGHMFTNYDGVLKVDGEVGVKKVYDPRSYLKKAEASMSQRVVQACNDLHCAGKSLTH
# GDH-TPI counter-1: GDH-TPI coupling enzyme inhibitors, primary screen, artefact control for M. tuberculosis FBA inhibitor project, biochemical, absorbance, full deck | GDH-TPI coupled enzyme counterscreen, NADH absorbance | actives 1.2% (n = 360,000) | inhibition, % at 4.8 µM; in the data active means inhibition above about 30%;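 further: 0% = DMSO wells and 100% = wells lacking the enzyme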
# Mtb betalactam: beta-lactam sensitization of Mtb H37Rv, H37Rv. M. tuberculosis H37Rv growth with meropenem, percent inhibition. inhibition, % at 25 µM. actives 0.27% (n = 330,000); call rule not given here;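 further: growth measured after seven days incubation then overnight dye step; 0% = bacteria only wells and 100% = bacteria with antibiotic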
# Mtb FBA confirm: M. tuberculosis aldolase blockers, biochemical, fluorescence, strain H37Rv, confirmation; inhibition, % at 1 µM; shares compounds with Mtb FBA inh; purified M. tuberculosis FBA, fluorescence read-out; actives 78% (n = 5,600);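 further: 0% = vehicle wells and 100% = reference inhibitor wells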
# GDH-TPI counter-2: GDH-TPI coupling enzyme inhibitors, artefact control for M. tuberculosis FBA inhibitor project, biochemical, fluorescence, high throughput; shares compounds with Mtb FBA inh; GDH-TPI coupled enzyme counterscreen; inhibition, % at 1 µM; actives 81% (n = 5,600); AID 652141, 2013; in the data active means inhibition above about 10%
# The depositor's hits bear a star; ? = inconclusive; / = no result given; + = active, no number. Unless noted, no stated cut-off is given here; in the data, active means inhibition above about 27%; inactive means the rest.
SMILES,SSB-PriA inh,UGM FP inh,Rv3671c inh,Mtb FBA inh,GDH-TPI counter-1,Mtb betalactam,Mtb FBA confirm,GDH-TPI counter-2
Cc1cc(C)c2nc(-c3cccnc3)cc(C(=O)NC(C)c3cnn(C)c3C)c2c1 (stereo not drawn),-15.4,1.9,8.9,40.3*,5.7,-22.8,+,169.3*
O=C(CSc1ccc2ccccc2n1)NN=Cc1ccccc1O,-0.5,/,/,/,/,/,/,/
O=C1c2ccccc2NC(c2cccnc2)N1c1ccccc1F (stereo not drawn),-3.7,3.9,-8.6,70.7*,1.5,1.5,2.6,-1.9
COc1ccc(C2=NN(c3ccccc3)C(c3ccc(OC)c(OC)c3)C2)cc1 (stereo not drawn),-2.7,-2.9,14.2,79.5*,10.6,8.2,52.7*,50.6*
COC(=O)c1[nH]c2ccc(C)cc2c1NC(=O)NC1CCCCC1,-3.2,-1.5,-0.4,11.9,7.5,-1.0,/,/
Cn1c(=O)c2c(ncn2CC(=O)N2CC(Oc3nccs3)C2)n(C)c1=O,-13.0,/,/,/,/,/,/,/
COc1ccc(-c2cc3cc(OC)c(OC)cc3cn2)cc1,12.1,-2.1,-11.6,88.9*,10.3,72.3,45.4*,33.2*
c1csc(CNc2nc(Oc3ccncc3)c3sccc3n2)c1,/,/,/,43.0*,4.9,/,64.5*,50.6*
O=C(CN1CCCC1)NN=Cc1c(O)ccc2ccccc12,8.4,/,/,/,/,/,/,/
O=C(N/C(=C/C=C/c1ccccc1)C(=O)N1CCOCC1)c1ccccc1Cl,-17.9,-4.6,7.1,2.7,21.7,-9.7,/,/
Cc1cc(C)n2cc(CSc3nnc(-c4ccccc4)c(-c4ccccc4)n3)nc2n1,2.6,/,/,0.3,-3.4,/,/,/
Cn1c2ccccc2c(=O)c2ccc(Cl)cc21,/,/,/,105.5*,6.5,/,64.1*,43.9*
CCN(C(=O)COc1ccc2ccc(=O)oc2c1)C1CCCCC1,-8.9,0.9,4.0,34.6*,7.7,3.3,71.8*,50.7*
O=C(CSc1ccc(-c2ccco2)nn1)Nc1ccc2c(c1)OCO2,-9.0,/,/,/,/,/,/,/
COc1cc(-c2nc(-c3ccccc3)c(-c3cccs3)[nH]2)cc(OC)c1OC,-1.6,0.2,1.6,46.0*,17.9,55.1,1.1,-4.5
Brc1c(CSc2nc3ccccc3o2)nc2ncccn12,-17.0,-0.5,-1.1,62.6*,12.3,-1.2,63.4*,42.9*
O=C(NCC[C@H](O)c1ccc2c(c1)OCO2)c1ccccc1Br,-17.0,/,/,/,/,/,/,/
COc1ccc(C2CC(c3ccc(OC)c(OC)c3)=NN2C(=O)c2ccccc2)cc1 (stereo not drawn),-10.4,0.0,-1.9,-3.2,11.3,-1.4,/,/
Cc1ccc(-c2csc3nc4cc(C(N)=O)ccc4c(=O)n23)cc1,-2.5,3.9,-9.7,28.9*,14.7,-8.4,1.5,-2.4
CCOC(=O)C=c1sc(=Cc2c(OC)ccc3ccccc23)c(=O)n1CC(=O)NCC1CCCO1 (stereo not drawn),-6.8,/,/,/,/,/,/,/
O=C(COc1ccccc1F)N1CCN(Cc2csc(-c3ccccc3)n2)CC1,7.0,/,/,/,/,/,/,/
O=C(CC1SC(=NN=Cc2cccs2)NC1=O)Nc1ccc(Cl)cc1 (stereo not drawn),-1.8,/,/,/,/,/,/,/
O=C(NCCC(O)c1cccs1)c1ccc2nsnc2c1 (stereo not drawn),-7.0,/,/,/,/,/,/,/
C=CCN1C(=O)C(Cc2ccc(F)cc2)S/C1=N/N=C/c1cccs1 (stereo not drawn),/,1.4,-0.5,-0.3,10.7,-15.1,/,/
CN1CCc2cc(C(CNC(=O)C(=O)NCc3ccc4c(c3)OCO4)N(C)C)ccc21 (stereo not drawn),1.0,/,/,/,/,/,/,/
SMILES,SSB-PriA inh,UGM FP inh,Rv3671c inh,Mtb FBA inh,GDH-TPI counter-1,Mtb betalactam,Mtb FBA confirm,GDH-TPI counter-2
CC(C)CNC(=S)N(CCCO)Cc1cc2cc3c(cc2[nH]c1=O)OCO3,-1.1,4.1,-3.2,33.3*,21.4,-7.7,148.2*,97.8*
Cc1cc2nc(-c3cccnc3SCC(=O)NC(C)C)[nH]c2cc1C,1.8,-0.7,-0.1,19.0,2.8,2.7,/,/
COc1ccc(S(=O)(=O)N2CCC3(CC2)NC(=O)N(Cc2ccccc2)C3=O)cc1C,4.0,/,/,/,/,/,/,/
CCOC(=O)N1CCN(C(=O)c2ccc3nc4ccc(Cl)cc4c(=O)n3c2)CC1,-2.2,0.1,-0.4,12.1,7.4,-7.3,/,/
Nc1c(C(=O)NCc2ccccc2)c2nc3ccccc3nc2n1CCCN1CCOCC1,-18.2,-0.8,8.1,58.4*,7.8,99.4,146.2*,113.6*
CC(C)NC(=O)COC(=O)c1ccc(Cl)c(S(=O)(=O)N2CCCC2)c1,8.6,-1.7,2.1,39.6*,7.3,-1.0,123.7*,95.4*
CC(C)n1c(=O)c2ccccc2n1C(=O)c1ccccc1,/,/,/,2.8,/,/,/,/
Cc1cc2ncc(CCCNC(=O)c3ccc4nccnc4c3)cn2n1,-2.0,/,/,/,/,/,/,/
COc1ccc(/C=C/c2c(-c3ccc(OC)cc3)oc(=O)c3cc(OC)c(OC)cc23)cc1,-9.2,0.7,-7.5,11.4,17.6,-7.8,/,/
Cc1c(C)c2ccc(OCC(=O)Nc3ccc(CN4CCOCC4)cc3)cc2oc1=O,1.9,-0.9,-0.3,47.0*,9.6,3.8,88.3*,86.4*
CC(Oc1ccc2c3c(c(=O)oc2c1)CCCC3)C(=O)NCC1CCC(C(=O)O)CC1 (stereo not drawn),-9.9,0.8,-8.7,73.0*,10.0,-5.4,63.0*,56.6*
CCN(C(=O)CN1C(=O)S/C(=C\c2cccc(Cl)c2)C1=O)C1CCS(=O)(=O)C1 (stereo not drawn),-14.1,-3.5,7.1,-3.3,23.5,-0.9,/,/
CCN(CC)CCCNC(=O)c1cc2c(=O)n(CC)c3ccccc3c2s1,-3.7,5.1,-2.7,71.9*,8.9,-2.0,+,+
COc1ccc(NC(=O)C2(C)Cc3c(-c4ccc5c(c4)OCO5)ccnc3O2)cn1 (stereo not drawn),/,/,/,42.2*,-3.5,/,168.6*,123.8*
Cc1noc(-c2cccnc2N2CCC(NC(=O)c3cc4ccccc4[nH]3)C2)n1 (stereo not drawn),-14.0,/,/,/,/,/,/,/
